Many of the other results were omitted from the sample, so hits are more common in it than they were.
BJeLR viab HTS = BJeLR cell viability loss, primary screen, luminescence, CellTiterGlo ATP. BJeLR fibroblasts viability, 48 h; HRASV12, hTERT and SV40 LT/ST transformed. viability loss activity score, % (no concentration beside the values). 30,000 tested, 0.64% active; in the data active = viability loss activity score above about 50%;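 also: higher score means fewer live cells and less ATP luminescence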
MITF inh = inhibitors of MITF, primary screen, MITF inhibitor project, cell-based, luminescence; TRPM1 promoter luciferase, 24 h; inhibition, % (no concentration beside the values); 37,000 tested, 0.28% active; in the data active = inhibition above about 85%;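 also: human melanocyte line stably carrying TRPM1 promoter luciferase reporter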
Shh pathway inh = Hedgehog pathway signaling inhibitors, primary screen, luminescence, Shh-LIGHT2 cells, Gli-luciferase; Shh-LIGHT2 Gli-luciferase reporter, 30 h; inhibition, % (concentration not given with the values); 22,000 tested, 2.1% active; AID 2313, 2010;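 active = mean inhibition across valid replicates above about 65%, limit read from the data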;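 also: pathway switched on by Shh-conditioned medium diluted 1 in 25 in low serum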
* marks the source's active call; other numbers are inactive results; ? = inconclusive; . = no result shown; ! = not confirmed by another sample.

SMILES	BJeLR viab HTS	MITF inh	Shh pathway inh
Cn1c2ccccc2c2cnn(CNC(=O)Nc3ccc(F)cc3)c(=O)c21	-8.0	.	.
Cc1cccc(C(=O)NN)c1	-1.1	.	.
C[C@H]1CN([C@@H](C)CO)C(=O)Cc2cc(NC(=O)Cc3cn(C)c4ccccc34)ccc2O[C@@H]1CN(C)C(=O)Nc1ccc(F)cc1	.	4.3	7.7
CC1CCCCN1C(=O)Cn1c(=O)n(C2CCCC2)c(=O)c2ccccc21 (configuration not stated)	9.2	.	.
C[C@@H]1CCCCO[C@@H](CN(C)Cc2ccc3c(c2)OCO3)[C@@H](C)CN([C@H](C)CO)C(=O)c2cc(NC(=O)Nc3ccc4c(c3)OCO4)ccc2O1	.	8.9	67.8*
COc1ccc(OCC(=O)N2c3ccccc3C(C)(c3ccccc3)CC2(C)C)cc1 (configuration not stated)	1.5	.	.
COc1cccc2c1C(c1ccc3c(c1O)C(=O)CC(C)C3O)OC2=O (configuration not stated)	1.2	-7.4	1.3
O=C(NCc1ccco1)c1cccc2c1C(=O)N(Cc1cccnc1)C2	-3.3	.	.
Cc1ccc(SCc2cc(=O)[nH]c(Nc3nc(C)c4ccccc4n3)n2)cc1	-1.4	.	.
O=C(CCCN1C(=O)c2cccc3cccc(c23)C1=O)Nc1ccccc1Br	.	-5.8	.
CC1(C)N=C(c2ccccc2)C(=S)N1C(=O)c1ccccc1	-1.3	.	.
C[C@@H]1CN([C@H](C)CO)C(=O)c2cc(NC(=O)Nc3ccc4c(c3)OCO4)ccc2O[C@@H]1CN(C)Cc1ccc(Oc2ccccc2)cc1	-14.1	9.1	92.2*
OC[C@H]1O[C@@H](n2cnc3c(NCc4ccco4)ncnc32)[C@H](O)[C@@H]1O	6.4	-5.3	97.8*
C[C@H](CO)N1C[C@H](C)[C@H](CN(C)C(=O)Nc2ccc(F)cc2)Oc2ccc(NC(=O)Nc3ccc(C(F)(F)F)cc3)cc2C1=O	.	48.6	69.3*
COc1cccc(OC)c1C(=O)N1CCN(c2ncnc3scc(-c4ccccc4)c23)CC1	0.9	.	.
Cc1cccc(C)c1OCC(=O)Nc1cccc(C(=O)O)c1	.	20.5	.
CCOc1cc(/C=C2\C(=N)N3C(C)=CSC3=NC2=O)ccc1OCc1ccc2c(c1)OCO2	-0.9	.	.
C=CC(C)(CC/C=C(\C)C(O)CC=C(C)C)OC1OC(CO)C(O)C(O)C1O (configuration not stated)	.	.	78.2*
CC1(C)N=C(NS(=O)(=O)c2cc(C(F)(F)F)cc(C(F)(F)F)c2)N(c2ccccc2)O1	6.0	49.2	100.8*
O=C1C=CC(=C(c2ccc(O)cc2)c2ccc(O)cc2)C=C1	-3.7	68.0	65.6*
O=C(CNS(=O)(=O)c1cccs1)NC(c1ccccc1)c1ccccc1	2.9	.	.
Cc1ccc2n1CCn1cc(-c3ccccc3)cc1-2	-3.7	.	.
OCCN1CCN(CCCN2c3ccccc3Sc3ccc(C(F)(F)F)cc32)CC1	-5.8	17.3	?
O=c1c2ccccc2nc(/C=C/c2cc(Br)ccc2O)n1CCCO	.	101.9*	.
COc1ccc(C(=O)Nc2ccc(-c3nc4cc(C)cc(C)c4o3)cc2)cc1OC	-0.1	.	.
SMILES	BJeLR viab HTS	MITF inh	Shh pathway inh
CCN1C(=O)N/C(=C\c2cccn2-c2ccc(C(=O)O)cc2)C1=O	2.4	.	.
CCOC(=O)Nc1cccc(NC(=O)CC2c3ccccc3Oc3ccccc32)c1	.	89.0*	.
Cc1cccc(C(=O)NN(c2ccccc2)c2ccccc2)c1	-7.6	2.7	94.9*
CC(C)C(=O)N1N=C(c2ccccc2)CC1(O)C(F)(F)F (configuration not stated)	-7.5	.	.
CN(C)/C=N/c1nnc(SCC(=O)Nc2cc(Cl)cc(Cl)c2)s1	-2.0	.	.
Cc1ccc(CNC(=O)Cn2c(=O)n(-c3ccc(C)c(C)c3)c(=O)c3c(C)c(C)sc32)cc1	-8.4	.	.
CCOC(=O)c1oc2ccccc2c1CO	3.0	27.1	97.2*
Cc1nnc(SCc2ccc(C(=O)N3CCOCC3)cc2)s1	-1.4	.	.
COc1cc(OC)cc(C(=O)Nc2cccc3nsnc23)c1	1.2	.	.
CN(c1ccc(Cl)cc1)S(=O)(=O)c1cccc(C(=O)Nc2ccccc2)c1	-1.0	.	.
FC(F)(F)c1nc(N2CCCC2)nc2c1CCCCC2	-3.5	.	.
NC(=NCc1ccccc1)NC(=O)c1nc(Cl)c(N)nc1N	3.5	8.6	68.8*!
CCCN(CCC)C(=O)c1ccc2c(c1)N(Cc1ccccc1F)C(=O)c1ccccc1S2(=O)=O	-4.8	.	.
CC1CC(C)(C)NC(=S)N1CCC(=O)Nc1ccc(Cl)cc1 (configuration not stated)	-4.3	.	.
CCC(Sc1nncn2c1cc1oc(C)cc12)C(=O)NCc1ccc(C)cc1 (configuration not stated)	-0.3	.	.
N#C/C(=C\c1ccc(O)c(O)c1)C(=O)c1ccc(O)c(O)c1	-6.3	-3.0	39.8
Cc1[nH]c2ccccc2c1/C=C/c1nc2ccccc2c(=O)n1CCCO	.	-1.2	.
O=C(OCC(F)(F)F)c1ccc(COc2ccc3ccccc3c2)o1	4.2	.	.
O=C1CC(=O)N(c2ccccc2)N1c1ccccc1	0.6	.	.
COc1ccc(NC(=O)Nc2ccc3c(c2)C(=O)N([C@@H](C)CO)C[C@@H](C)[C@@H](CN(C)Cc2ccc(Oc4ccccc4)cc2)O3)cc1	3.8	6.2	94.0*
O=C(CC1c2ccccc2Oc2ccccc21)Nc1ccc(Cc2ccncc2)cc1	.	60.4	.
Cc1cc(=O)nc2c3ccccc3n(CC(=O)N3CCCC3)n12	1.3	.	.
S=C(NCc1cccnc1)c1ccccc1	10.5	.	.
COc1cccc2c1C(=O)c1c(O)c3c(c(O)c1C2=O)C[C@@](O)(C(=O)CO)C[C@@H]3OC1CC(N)C(O)C(C)O1 (some centres not stated)	105.7*	62.2	83.3*
CCc1ccc(CNC(=O)c2coc(=O)c3ccccc23)cc1	-0.2	.	.
SMILES	BJeLR viab HTS	MITF inh	Shh pathway inh
Cc1ccc(C(=O)C2=C(N)OC3=C(C(=O)CC(C)(C)C3)C2c2ccccc2)cc1 (configuration not stated)	-1.7	.	.
Cc1ccc(S(=O)(=O)N(C)C[C@H]2Oc3ccc(NC(=O)Nc4ccc(C(F)(F)F)cc4)cc3C(=O)N([C@@H](C)CO)C[C@H]2C)cc1	-1.4	99.9*	45.6
CCN(C1=NC2CS(=O)(=O)CC2S1)c1ccc(OC)cc1 (configuration not stated)	-2.8	.	.
CC(=O)O[C@@]1(C)[C@@H]2CC(=C(C)C)C(=O)C[C@@]2(C)CC[C@H]1OC(=O)C1(C)OC1C (some centres not stated)	53.9*	-2.3	20.5
O=C1C=CC(=O)N1c1ccccc1	126.9*	64.4	.
Cc1cc2c(cc(C(=O)NCc3ccc(Cl)cc3)n2Cc2ccc(Cl)cc2)o1	-2.8	.	.
CCOC(=O)c1cnc(S/C=C/C(=O)c2ccc(C)cc2)nc1N	90.1*	30.5	32.9
Nc1nc(Cl)nc2c1ncn2C1OC(CO)[C@H](O)[C@H]1F (some centres not stated)	53.6*	29.1	19.2
O=C(c1cncc(NS(=O)(=O)c2ccc(Cl)cc2)c1)N1CCCc2ccccc21	1.8	.	.
Nc1ncnc2c1c(I)cn2C1OC(CO)C(O)C1O (configuration not stated)	63.1*	87.6*	44.0
CC(C)c1ccc2c(c1)CCC1[C@](C)(C(=O)O)CCC[C@]21C (some centres not stated)	1.7	-22.1	-20.4
Cc1ccnc(Nc2nc3ccccc3o2)n1	49.8*	.	.
CS(=O)(=O)c1sc(NC(=O)Nc2ccc(Cl)cc2)c2c1C=CCC2	-2.2	46.5	106.3*
